# Screen size: about 48,000 compounds; about 13,000 (27%) showed an effect of 50% or more. Some of the results follow.
# Test system: Wolbachia pipientis
# Assay: Anti-Wolbachia Cell-Based Screen
# Type: functional
# Set-up: scale not given: in the data most compounds retested in dose-response had high values
# Conditions: 5 µM
row,Structure (SMILES),Percent Effect
1,CN(CCn1cnnc1)C(=O)c1ccnc(OC2CCC2)c1,-7.369%
2,CC(C)Nc1cc(N2CCC(n3cc(CCO)nn3)CC2)ncn1,96.69%
3,CC(C)c1noc(CCCC(=O)N2CCN(Cc3ccncc3)CC2)n1,9.979%
4,CCc1ccccc1OCCCN(C)C(=O)C1CCCN1C(N)=O (centres undefined),-6.634%
5,Cc1oc(C)c(C(=O)NCc2cccc(C(N)=O)c2)c1C,95.24%
6,Cc1cc(NC(=O)NCCc2cccs2)n(C)n1,-8.078%
7,CC(C)OCc1nn(C)c2c1CCN(Cc1ccco1)C2.O=C(O)C(F)(F)F,-9.352%
8,CC(C)c1noc(CCC(=O)NCC2CCOC2)n1 (centres undefined),7.119%
9,NC(=O)c1ccc(N2CCN(Cc3ccc(F)cc3Cl)CC2)nn1,4.526%
10,Cn1cc(C(=O)N(Cc2ccco2)Cc2cccs2)ccc1=O,-5.076%
11,Cc1cc(C)cc(CN2C[C@H]3COC[C@H](N4CCN(C)CC4)[C@H]3C2)c1.O=C(O)C(F)(F)F.O=C(O)C(F)(F)F.O=C(O)C(F)(F)F,-30.24%
12,O=C(Nc1ccc(-n2cncn2)nc1)N(CC1CCOC1)C1CC1 (centres undefined),3.822%
13,O=C(CCc1cccnc1)N1CCCCC1c1ccn2ccnc2n1 (centres undefined),103.4%
14,CCC(NS(=O)(=O)c1ccc(C(=O)NC2CC2)cc1)c1cnn(C)c1 (centres undefined),100.7%
15,c1cc(-c2nnc([C@H]3CCNC3)o2)ccn1,-9.06%
16,Cc1ccc(N2CCCC(NCc3c(C)noc3C)C2)nn1 (centres undefined),115%
17,CCOc1cccc(C(=O)N2CCC3(CC2)[C@H](O)C[C@@H]3OC)c1,2.834%
18,CC(C)Cc1ncc2c(n1)CN(C(=O)c1ccc(CN3CCCC3)o1)C2,8.376%
19,COc1ccc(OC)c(NC(=O)CSc2ccc3nncn3n2)c1,92.9%
20,CCN(Cc1cnn(CC)c1)C(=O)Cn1c(=O)ccc2ccccc21,8.668%
21,CNS(=O)(=O)Cc1ccc(CNC(=O)Nc2cn[nH]c2)cc1,-4.432%
22,CS(=O)(=O)N1CCC2(CC1)CN(CCn1cccn1)C(=O)CO2,-11.65%
23,CCCC1CCCN(C(=O)CNC(=O)c2ccoc2C)CC1 (centres undefined),7.571%

row,Structure (SMILES),Percent Effect
1,Cc1cc(-c2nccs2)nc(C2CCN(Cc3ccc(F)cc3)CC2)n1.Cl,104.7%
2,Cn1cc(CN2CCOC[C@H]2c2nc(C(C)(C)C)co2)c2ccccc21,-4.393%
3,CCCNC(=O)[C@@H]1CCCN1[C@@H](C(=O)NC)C1CC1.Cl,-3.59%
4,O=C(Nc1cc(C(F)(F)F)c[nH]c1=O)C1CCCO1 (centres undefined),93.32%
5,CN(C)C(=O)c1nc(-c2ccc(S(C)(=O)=O)cc2)c2ccccn12,94.54%
6,CO[C@@H]1CCN(C(=O)c2cnoc2C)[C@H]1Cc1ccccc1,-17.67%
7,COCc1noc(C2(c3ccc(Cl)cc3)CCOCC2)n1,0.3658%
8,CCn1cc(C(=O)n2nc(C)cc2C)c(S(=O)(=O)N2CCCCC2)n1,-19.19%
9,O=C(O)C(F)(F)F.O=C(c1ccco1)N1CCO[C@@H]2CN(c3ccccn3)CC[C@@H]2C1,6.986%
10,COc1ccccc1CCC(=O)N1C[C@H](c2ccccc2)[C@@H](N)C1,-7.051%
11,Cl.Cl.Fc1cccc(-c2c[nH]c(C3CCCN3)n2)c1 (centres undefined),-26.74%
12,Cc1cc(C)c(OCC(=O)NS(=O)(=O)c2c(C)noc2C)c(C)c1,0.8796%
13,CCNC(=O)NC(=O)CSC(C)c1c(F)cccc1F (centres undefined),4.576%
14,CC(C)(NS(C)(=O)=O)c1nc(-c2cccc(Cl)c2)no1,115.9%
15,O=C1[C@@H]2CCN(CC3CC3)C[C@@H]2OCCN1c1ccsc1,-4.722%
16,c1cc(-c2nnc(C3(c4ccc5c(c4)OCO5)CCOCC3)o2)ccn1,-12.56%
17,c1nc2c(c(C3CCOC3)n1)CCN(Cc1ccoc1)CC2 (centres undefined),7.2%
18,Cc1nc(CN(Cc2cccs2)C2CCS(=O)(=O)C2)oc1C (centres undefined),-2.391%
19,COc1cc2c(cc1OC)CCN(C(=O)Cn1nc(C)cc1C)CC2,0.6612%
20,Cc1cccc2cc(C(=O)N3CCC(F)(F)CC3)n(C)c12,5.497%
21,CCOc1ccccc1C(=O)NS(=O)(=O)c1ccc2c(c1)OCCCO2,-4.596%
22,CN(C)c1ccc(C(=O)NCc2csc(Br)c2)cn1,132.1%
23,CC(C)Cc1cc(C(=O)NCC2CCCN(c3ccccn3)C2)on1 (centres undefined),8.718%

row,Structure (SMILES),Percent Effect
1,CCc1nc(CCNS(=O)(=O)c2cccc(C(=O)N(C)CC)c2)cs1,4.281%
2,CC1(C)CN=C(N2CCN(CC3CCCO3)CC2)S1 (centres undefined),67.12%
3,CC(C)c1noc(CCC(=O)N(CC2CCOC2)C2CC2)n1 (centres undefined),6.067%
4,CCOCc1nc(N2CCCC2)sc1C(=O)NCCC(=O)OCC,118%
5,CNC(=O)CC1CC2(CCN(c3ncccn3)CC2)c2ccccc21.O=C(O)C(F)(F)F (centres undefined),-15.28%
6,O=C(C1CCCC1)N1CCC(C(O)c2ccc(F)cc2)CC1 (centres undefined),-1.378%
7,Cc1c(C2CCCN(C(=O)c3ccncc3)C2)n2c(nc1=O)CCC2.Cl (centres undefined),99.59%
8,Cc1cc(C)c(CNC(=O)C2CCCN(c3cnccn3)C2)c(=O)[nH]1 (centres undefined),0.7586%
9,Cc1nn(C)c(C)c1C1COCCN1C(=O)c1n[nH]c2ccccc12 (centres undefined),16.5%
10,O=C(NC[C@H]1CC[C@H](c2ccnc3ncnn32)CC1)c1ccccn1,132.7%
11,CN(C)C(=O)N1C[C@@H]2CC[C@H](C1)N(Cc1nnc(-c3ccccc3)o1)C2,137.1%
12,CN(C)S(=O)(=O)N1CCC(c2ccnc(Nc3ccccn3)n2)C1 (centres undefined),92.82%
13,CC(NC(=O)CCC(=O)c1cccs1)c1nnc2n1CCCCC2 (centres undefined),-1.581%
14,CC(=O)N1CCN(CC(=O)NCCCN(C)c2ccccc2)CC1,-6.128%
15,Cc1nccn1CC1CCCN1CCCc1nc(-c2cccs2)no1 (centres undefined),8.035%
16,COCC(=O)N1CCC(O)(CN2CCN(c3ccccc3)CC2)C1 (centres undefined),93.8%
17,CCCc1c(C(=O)N2CCN(c3nccc(OC)n3)CC2)cnn1C,3.097%
18,CCN(CCNC(=O)c1ccccc1Br)C1CC1,-1.027%
19,O=C(NCc1ccccn1)NCc1ccc(Cl)s1,100.6%
20,COCC(O)CN1CCC(=O)N(Cc2ccccc2)Cc2ccccc21 (centres undefined),97.49%
21,Cc1cc(CN2CCN(C(C)c3nc(C(C)C)no3)CC2)no1 (centres undefined),1.416%
22,COC(=O)NCC(=O)N1CCC(Oc2cccc(C)c2)CC1,-5.707%
23,CCOCc1cnc2n1CCN(C(=O)Cc1ccccn1)C2C.O=C(O)C(F)(F)F (centres undefined),-0.9872%

row,Structure (SMILES),Percent Effect
1,CCc1n[nH]c(C2CN(C(=O)c3cnc[nH]3)CCO2)n1 (centres undefined),-7.128%
2,Cc1noc(C)c1CN1CCn2cc(CN3CCCCC3)nc2C1.O=C(O)C(F)(F)F,100%
3,NC(=O)CN(CC(=O)NCc1cc(F)cc(F)c1)C1CCCC1,2.456%
4,COC(=O)C(c1cc(F)ccc1F)N(C)C(=O)c1ccnc(C)n1 (centres undefined),4.378%
5,CCSC1(CNc2ncc(Br)cn2)CCOCC1,-0.7161%
6,O=C(CCc1ccc2c(c1)OCO2)N1CCCC(n2cccn2)C1 (centres undefined),-13.74%
7,COc1cc(Cl)ccc1CNC(=O)N(C)C(C)CS(C)(=O)=O (centres undefined),2.125%
8,O=S(=O)(c1cccs1)N1Cc2nc(COCC3CC3)oc2C1,96.89%
9,Cc1c(C(=O)N(C)CC(F)(F)F)nnn1-c1ccccc1Cl,-1.465%
10,CC(NC(=O)NCCc1cnn(C)c1)c1ccc(Cl)s1 (centres undefined),7.772%
11,CCC(CC)CN1CCC(n2cc(C3CCCC3)nn2)CC1,4.235%
12,CC(C)(C)NS(=O)(=O)c1ccccc1CNCc1cccc(O)c1,-1.047%
13,O=C1CN(C(=O)C2CCCCC2)CC(O)CN1Cc1ccco1 (centres undefined),88.46%
14,CCN(CC)C(=O)c1c(Br)cnn1CC,113.9%
15,Cc1cccc(CCC(=O)Nc2cccnc2N2CCC(O)CC2)c1,-21.77%
16,Cc1ncsc1CCN(C)Cc1cc2n(n1)CCN(S(C)(=O)=O)C2,0.3281%
17,CC(C#N)CSc1ccccc1NCC(=O)NC1CCCCC1 (centres undefined),-11.09%
18,CC1CCCN(CCNC(=O)c2ccn(-c3ccccc3)n2)C1 (centres undefined),-2.104%
19,CC(C)(C)C(=O)NCCNCc1ccc(Cl)c2cccnc12,-7.376%
20,Cc1cnc(C)c(N2CCC3(CCCN(C4CCOCC4)C3=O)C2)n1 (centres undefined),106.2%

# From ChEMBL document CHEMBL3988442, “University of Dundee, Small-Polar-MMV Screening Library” (2021)
